Assay outcomes (PubChem)
CR mimetic SO: lowers age-related superoxide in aged yeast cells. S. cerevisiae aged cells, superoxide DHE fluorescence; active compounds read low. 330,000 tested, 0.18% active. superoxide response (% of plate mean), % at 10 µM;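 active = superoxide response under a set limit, about three screen SD below normal, cut at about 65% in these data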;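 also: yeast aged for seven days with compound at 30 °C before DHE staining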
SKKanGAS inh: SKKanGAS growth inhibition; 300,000 tested, 1.3% active; inhibition, % at 7.5 µM; AID 1662; S. pyogenes SKKanGAS, kanamycin growth, BacTiter-Glo, 6 h;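 active = mean replicate score, as percent of positive control median, at least 50; inconclusive = mean below 50 but one replicate at or above 50; inactive = mean and every replicate below 50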;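 also: strain carries kanamycin resistance gene driven by streptokinase promoter and grows in 40 µg/ml kanamycin; loss of luminescence reflects streptokinase promoter inhibition or plain growth inhibition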
Calb FLC: C. albicans growth modulation with fluconazole; C. albicans CaCi-2 (fluconazole-resistant clinical isolate) + fluconazole, Alamar Blue growth, 48 h; growth inhibition, % (test concentration not listed); 300,000 tested, 0.57% active; AID 1979;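 active = growth inhibition above about 58% in most replicates, limit read from the data, passing the limit was not always enough; inconclusive = exactly half the replicates above a set limit; inactive = most replicates below a set limit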;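 also: all wells also contain fluconazole at 8 µg/ml as a sub-toxic cotreatment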
PolyA inhibitor: blocks polyadenylation in yeast reporter cells; activity score, % at 12 µM; S. cerevisiae SKY197-pL101 polyadenylation reporter, beta-gal luminescence; efflux-impaired pdr1/pdr3 knockout yeast; score 100 = 6 SD above DMSO; 300,000 tested, 0.02% active; AID 1875;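 active = lowest replicate activity score at least 50, where 100 means six control SD above control mean; inconclusive = lowest score under 50 but half or more replicates reach 50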;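 also: yeast exposed to compound for 9 h at 30 °C; higher score means more reporter readthrough which indicates perturbed polyadenylation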
Platelet DG rel: platelet dense granule release activity | human platelet-rich plasma, SFLLRN dense granule ATP release, luminescence | inhibition, %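 (compounds screened at 7.5 µM in platelet-rich plasma)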 | 300,000 tested, 0.22% active | AID 1663;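 active = mean replicate score, as percent of positive control, at or above 50; inconclusive = mean below 50 but at least one replicate at or above 50; inactive = mean and every replicate below 50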
A number is an active result; . = inactive; ? = inconclusive; / = no result shown. An excerpt weighted towards active compounds, which were near 2% of everything screened.

SMILES	CR mimetic SO	SKKanGAS inh	Calb FLC	PolyA inhibitor	Platelet DG rel
COC(=O)c1ccccc1NC1=C/C(=N\S(=O)(=O)c2ccc(C(=O)O)cc2)c2ccccc2C1=O	.	93	.	.	.
CCOc1ccc(C(=O)N/N=C(\c2ccccc2)c2ccccn2)cc1	.	68.9	.	.	.
CCN1CCN(Cc2ccc(NC(=O)c3ccc(C)c(NC(=O)c4c[nH]c5cc(C(F)(F)F)ccc5c4=O)c3)cc2C(F)(F)F)CC1	/	92	.	.	.
CCOC(=O)Cn1nc(C)n(-c2ccc(F)cc2)c1=O	.	.	.	.	.
Cc1cccc(Oc2nc3ccccn3c(=O)c2/C=C(\C#N)C(=O)NC2CCS(=O)(=O)C2)c1C (stereo unspecified)	.	.	.	.	57
COCCOCCn1c(CCCO)nc2ccccc21	.	.	.	.	.
Cc1cccc(CSc2ncnc3c2cnn3Cc2ccccc2)c1	.	76	.	.	.
Cn1nccc1C(=O)OCC(=O)Nc1ccccc1Cl	/	.	.	.	.
CCCCNc1c(-c2cccc(-c3ccc(OC)cc3)c2)nc2ccc(C)cn12	.	63	.	.	.
O=C1C=C(Nc2ccccc2)c2ccccc2C1=O	/	68	.	.	.
CCC1CCCCN1S(=O)(=O)c1ccc(NC(=O)c2ccncc2)cc1 (stereo unspecified)	.	.	.	.	?
Cc1ccc(-n2c(=O)c3c4c(sc3n3c(=S)[nH]nc23)CCC4)cc1	.	.	.	.	.
C/C(=N\Nc1ccc(Cl)c(C(=O)O)c1)c1ccccn1	.	.	.	.	.
O=C(Nc1ccc(Cl)cc1Cl)c1ccc(-c2ccccc2)cc1	.	.	.	.	.
CC1(C)N=C(N)N=C(N)N1c1ccc(OCCCOc2ccccc2)c(Cl)c1	.	111	.	.	.
O=C(O)c1ccccc1-c1ccccc1C(=O)NNc1ccc([N+](=O)[O-])cc1	.	.	.	.	.
O=C(CCCN1C(=O)/C(=C/c2ccccc2Cl)SC1=S)NNC(=O)c1ccc(Cl)cc1Cl	.	.	.	.	53
N#CCc1nn(-c2ccc(Cl)cc2)c(N)c1C#N	.	.	.	.	.
O=c1[nH]c(NNC(=S)NC2CCCCC2)nc2c1C1(CCCC1)Cc1ccccc1-2	.	74	.	.	.
COc1cc(/C=N/NC(=O)c2nnn(-c3nonc3N)c2C(C)C)ccc1OCc1ccc(F)cc1	.	58.0	.	.	.
CC(=O)Nc1ccc(C2C(=O)c3ccccc3C2=O)cc1	.	51	.	.	.
C/C(=N\NC(=O)C1CCCC1)c1ccc(C(C)C)cc1	.	.	.	.	.
Cc1ccccc1-c1noc(-c2ccc(O)cc2)n1	.	.	.	.	99.7
c1ccc2c(c1)OCC(CNc1ncnc3sccc13)O2 (stereo unspecified)	.	.	79.7	.	.
O=C(Nc1nc(-c2ccccn2)cs1)c1ccco1	.	59	.	.	.
SMILES	CR mimetic SO	SKKanGAS inh	Calb FLC	PolyA inhibitor	Platelet DG rel
CC1COc2c(N3CCN(C)CC3)c(F)cc3c(=O)c(C(=O)O)cn1c23 (stereo unspecified)	.	95.1	.	.	.
CCC(=O)c1ccc(OCC(=O)OCC(=O)N2c3ccccc3CC2C)cc1 (stereo unspecified)	.	.	.	.	.
OCC[C@@H]1C[C@H](O)[C@@H](O)[C@@]2(OCCCc3ccccc32)O1	.	.	.	.	.
COc1cccc(CN(C)C(=O)Cc2ccc(OC)c(S(=O)(=O)N3CCOCC3)c2)c1	.	.	.	.	.
Cc1ccc(N=Nc2cc(C)ccc2O)c(C)c1	.	.	.	.	.
CCOC(=O)C1=C(C2=CCCCC2)c2ccc(OC)cc2N(S(=O)(=O)C(F)(F)F)C1C(=O)OCC (stereo unspecified)	.	/	/	/	/
CCCn1c(=S)[nH]c2cc(C(=O)N3CCN(C(=O)OCC)CC3)ccc2c1=O	.	.	.	.	.
CCOc1ccc(N(CC(=O)NCc2ccc(C)cc2)S(=O)(=O)c2c(C)[nH]c(=O)[nH]c2=O)cc1	.	59	.	.	.
C=CCN1C(=O)c2ccc(C(=O)N3CCN(S(=O)(=O)c4cccc([N+](=O)[O-])c4)CC3)cc2C1=O	.	/	/	/	/
O=C(/C=C/c1ccccc1Cl)c1ccc(O)cc1	.	.	.	.	.
